Bioassay records: PubChem, several laboratories
This excerpt belongs to a sample that is enriched for hits.
HIV RNase H inh: blocks HIV-1 RNase H cleavage of RNA/DNA duplex | P04585 | RT-RNase H RNA/DNA duplex cleavage, fluorescence | inhibition, % at 10 µM | 1.9% of 65,000 active; in the data active = inhibition above about 50%
RmlC RmlD mix: RmlC/RmlD inhibition, mixture screen. RmlC/RmlD coupled enzyme inhibition, 384-well mixture HTS. inhibition, % at 5.5 µM. 0.39% of 110,000 active; in the data active = inhibition above about 30%, passing the limit was not always enough
Active calls of the source: *; . = not tested or not shown; + = active, no number.

SMILES | HIV RNase H inh | RmlC RmlD mix
CCCCCn1c(=O)c(C(=O)Nc2ccncc2)c(O)c2ccccc21 | 83* | .
O=C(CCCSc1nnnn1-c1ccccc1)c1ccc(F)cc1 | . | -15
CCN(CC(=O)Nc1ccc([N+](=O)[O-])cc1OC)c1ccccc1 | . | -1
Cc1nn(C(C)C(=O)NNC(=S)Nc2ccc(Cl)cc2)c(C)c1[N+](=O)[O-] (configuration not stated) | . | -15
C=CCc1ccc(OCCOc2cccc3ccc(C)nc23)c(OC)c1 | . | -3
Cc1cccn2c(=O)c(C=Nc3ccc(Cl)cc3)c(NCCO)nc12 | -17 | 1
O=C(CSc1ccccn1)c1ccc(F)cc1 | 65* | -2
Cc1ccc2cc(CCNC(=O)c3ccco3)c(=O)[nH]c2c1 | 2 | 12
Cc1ccc2oc(=O)c3cnn(CC(=O)NC4CCN(Cc5ccccc5)CC4)c3c2c1 | -12 | -5
Cc1cccc(C)c1OCC(=O)Nc1cccc(-c2nnc(-c3ccccc3)o2)c1 | 2 | 6
COc1[nH]c2ccc(F)cc2c1C(=O)OCC1CCN(CCNS(C)(=O)=O)CC1 | . | 6
CCOC(=O)c1c(C)n(C)c2cc(Br)c(C)cc12 | . | -9
COc1ccc(CCC(=O)Nc2ccc(-c3noc(-c4ccc(OC)c(OC)c4)n3)cc2)cc1 | 61* | 31
O=C(Nc1nnc(C2CC2)s1)C1Cc2ccccc2CN1S(=O)(=O)c1cccs1 (configuration not stated) | 59* | -13
CCOCCn1c(SCc2ccccc2)nc2c1c(=O)[nH]c(=O)n2C | -32 | -2
CCOC(=O)c1sc2nc(N3CCOCC3)c3c(c2c1N)CC(C)(C)N(C)C3 | . | 23
C#CCO[C@@H]1C[C@H](n2cnc3c(NC(=O)c4ccccc4)ncnc32)O[C@@H]1CO | . | -14
NC(=O)c1cc[n+](CC2=C(C(=O)O)N3C(=O)[C@@H](NC(=O)C(c4ccccc4)S(=O)(=O)[O-])[C@H]3SC2)cc1 (some centres not stated) | . | -6
COc1ccc(Cn2c(C)nc3c(c2=O)c2nc4ccccc4nc2n3Cc2ccco2)cc1 | 81* | .
CCOCCn1c(SCC(=O)OCc2ccccc2)nc2c1c(=O)[nH]c(=O)n2C | 86* | -5
C[C@@H](C(=O)NCc1ccccn1)[C@@H]1C[C@@]1(C)[C@@H](NC(=O)OCc1ccccc1)c1ccccc1 | . | 8
Cn1c(Cc2ccccc2)nnc1SCC(=O)c1cccs1 | . | -11
O=C(NCCN1CCOCC1)c1cc2c(=O)n3ccccc3nc2n1Cc1ccccc1 | -4 | 86*
Cn1cccc1C1NC(=O)c2c(sc3c2CCC(C(C)(C)C)C3)N1 (configuration not stated) | 60* | 72
O=C(NCC(c1cccnc1)N1CCN(c2ccc(F)cc2)CC1)c1ccco1 (configuration not stated) | . | 5
SMILES | HIV RNase H inh | RmlC RmlD mix
Cc1cccc(NC(=O)c2nc[nH]c2C(=O)N[C@@H](Cc2ccccc2)C(=O)OCc2ccccc2)c1 | . | 5
CCc1nnc(NC(=O)C2Cc3ccccc3CN2S(=O)(=O)c2ccc(C)cc2)s1 (configuration not stated) | . | -12
Cc1ccc(S(=O)(=O)N2CCSC2c2ccco2)cc1 (configuration not stated) | -48 | -46
Cc1ccc2cc3cc(C(=O)N4CCN(Cc5ccccc5)CC4)sc3nc2c1 | . | -10
CCC(NC(=O)OC(C)(C)C)C(=O)Oc1cc(C)cc2oc(=O)c3c(c12)CCC3 (configuration not stated) | . | -6
CCC(NC(=O)OC(C)(C)C)C(=O)Oc1ccc2c3c(c(=O)oc2c1)CCC3 (configuration not stated) | -4 | +
CCNc1cc2n(c(=O)n1)CCc1cc(OC)c(OC)cc1-2 | -16 | 17
Cc1sc2nc(SCC(=O)NCc3ccco3)n(C)c(=O)c2c1C | -7 | -2
CCCN1CCC(=O)N([C@H](CSc2ccc(OC)cc2)CC(C)C)CC1 | . | 2
O=C(O)C1CC=CCC1C(=O)NCCc1cccc(Cl)c1 (configuration not stated) | . | 1
CC(C)n1nc(Cc2cccc3ccccc23)c(C#N)c1N | . | -11
O=C(O)C(Cc1ccccc1)N1C(=O)c2ccccc2C1=O (configuration not stated) | . | -10
Cc1cc(=O)[nH]c(SCC(=O)O)c1C#N | . | 1
CCOC(=O)c1c(NC(=O)OC)sc(C(=O)N(C)C)c1C | 52* | -15
C=C1CCN(C(C)C(=O)O)S(=O)(=O)c2ccccc21 (configuration not stated) | . | 4
COc1ccccc1C1=NOC(C)(c2nnc(-c3cccc(Cl)c3)o2)C1 (configuration not stated) | . | 4
CCOC(=O)[C@@H]1[C@H]2COc3ccc(Br)cc3[C@@H]2N2C(=O)N(c3cccc(F)c3)C(=O)[C@]12C | . | -8
COc1ccc(OC)c(N2Cc3cc(C)c(C)cc3C2)c1 | 62* | -4
O=C(O)CCc1ccc(-c2cccs2)n1NC(=O)c1ccc(O)cc1 | 51* | -44
CCn1c(=O)c2cc(C(=O)N3CCN(C(=O)c4ccco4)CC3)sc2c2ccccc21 | -4 | 8
CCOC(=O)Cc1csc(SCn2nnc3ccccc3c2=O)n1 | -36 | 12
O=C1c2ccccc2C(=O)N1Cc1cc(-c2ccc(Cl)cc2)no1 | . | -4
N=C1N(/N=C/c2ccccc2)C(=Nc2ccccc2)C(=S)N1c1ccccc1 | . | -3
O=C(c1coc2ccccc2c1=O)N1CCN(c2cccc(C(F)(F)F)c2)CC1 | 0 | .
Cc1ccc2c(nc3s/c(=C/c4cccs4)c(=O)n32)c1C | 80* | .
SMILES | HIV RNase H inh | RmlC RmlD mix
COCCOC(=O)C1=C(C)NC(SCC(=O)NC(C)(C)C)=C(C#N)C1c1ccco1 (configuration not stated) | 3 | -7
CCOC(=O)c1sc2nc(-c3ccco3)c3c(c2c1N)CC(C)(C)OC3 | 90* | 12
O=c1c(-c2ccc(O)cc2O)coc2cc(O)cc(O)c12 | . | 3
Cc1ccc(/C=c2\sc3nc(-c4ccccc4Br)nn3c2=O)o1 | 51* | .
O=C(Nc1ccccc1)c1nnn(Cc2ccccc2)c1NC(=O)C(F)(F)F | . | -133
COC(=O)c1ccc(Nc2ncnc3c2cnn3-c2cccc(C)c2)cc1 | 60* | .
COCCSc1ccccc1C(=O)Nc1cccnc1 | . | 1
C=CCOC(=O)CC(NC(=O)c1ccccc1)c1ccccc1 (configuration not stated) | -6 | -12
Cc1cc(C)nc(SC2=CS(=O)(=O)c3ccccc32)n1 | -19 | -14
CCOC(=O)c1cc(-c2ccccc2)sc1N | 65* | .
CN(C(=O)NC(=O)C1=C(N2CCOCC2)/C(=C/c2ccccc2)CC1)S(C)(=O)=O | -12 | 135*
NC(=O)c1nn(-c2ccccc2)nc1NC(=O)CN1CCCCC1 | -6 | 6
Cc1cc(NC(=O)c2ccc(S(=O)(=O)N3CCCC3)cc2)nc2c1c(=O)oc1ccccc12 | 72* | 12
CNC(=O)c1cc2cc(OC)ccc2oc1=N | -10 | 42*
Cc1cc(C)n2nc(C(=O)NCc3ccccc3)nc2n1 | . | -7
